The supplement of paper PMC8371130
Counter-ions that a name gives are not always drawn.

Tested on: HL-1
Assay: relative cell viability (CellTiter-Glo) vs DMSO control (% of DMSO control); higher = more viable cells
In short: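 HL-1 mouse atrial cardiomyocytes were seeded into 384-well plates at 1000 cells per well along with compounds at 40, 200, 1000 or 5000 nM in 0.01% DMSO. After one day, the cells were moved to a hypoxic workstation (1% O2) for 48 h and then reoxygenated for 24 h in a normal incubator, while others remained in normoxia for the same period. Cell viability was measured by CellTiter-Glo luminescence and normalised to vehicle-treated control cells.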

[1] = oxygen condition: hypoxia 48 h (1% O2) + reoxygenation 24 h, 40 nM
[2] = oxygen condition: hypoxia 48 h (1% O2) + reoxygenation 24 h, 200 nM
[3] = oxygen condition: hypoxia 48 h (1% O2) + reoxygenation 24 h, 1000 nM
[4] = oxygen condition: hypoxia 48 h (1% O2) + reoxygenation 24 h, 5000 nM
[5] = oxygen condition: normoxia 72 h, 40 nM
[6] = oxygen condition: normoxia 72 h, 200 nM
[7] = oxygen condition: normoxia 72 h, 1000 nM
[8] = oxygen condition: normoxia 72 h, 5000 nM

Row | SMILES | relative cell viability [1] | relative cell viability [2] | relative cell viability [3] | relative cell viability [4] | relative cell viability [5] | relative cell viability [6] | relative cell viability [7] | relative cell viability [8]
1 | NCCCC[C@H](N[C@@H](CCc1ccccc1)C(=O)O)C(=O)N1CCC[C@H]1C(=O)O [Lisinopril] | 111 | 94.9 | 100 | 107 | 101 | 94.7 | 107 | 108
2 | C=CCc1cc(OC)c(O)c(C(=O)NCCO)c1 [Alibendol] | 103 | 102 | 108 | 113 | 101 | 104 | 112 | 115
3 | NC(=O)NO [Hydroxyurea] | 101 | 109 | 109 | 108 | 108 | 103 | 109 | 110
4 | CCCCNC(=O)NS(=O)(=O)c1ccc(C)cc1 [Tolbutamide] | 99 | 99.7 | 101 | 113 | 103 | 102 | 102 | 110
5 | N=C(N)NC(=N)N1CCOCC1 [Moroxydine] | 101 | 98.5 | 103 | 108 | 96.3 | 101 | 105 | 114
6 | Cc1cc(C#N)cc(C)c1Oc1nc(Nc2ccc(C#N)cc2)nc(N)c1Br [Etravirine] | 106 | 103 | 109 | 111 | 108 | 111 | 115 | 110
7 | CN1C2=CC(=O)/C(=N\NC(N)=O)C=C2CC1S(=O)(=O)O (configuration not stated) [Carbazochrome sodium sulfonate] | 99 | 97 | 101 | 112 | 95 | 102 | 89.9 | 108
8 | COc1cc2c(cc1O)CC[C@@H]1[C@@H]2CC[C@]2(C)[C@@H](O)CC[C@@H]12 [2-Methoxyestradiol] | 106 | 104 | 102 | 112 | 102 | 105 | 102 | 109
9 | Cn1ccnc1S [Methimazole] | 102 | 99.9 | 105 | 98.1 | 107 | 100 | 95.4 | 95.9
10 | CC(=O)/N=c1/sc(S(N)(=O)=O)nn1C [Methazolamide] | 100 | 109 | 108 | 109 | 110 | 105 | 99.7 | 108
11 | Nc1nc2n[nH]nc2c(=O)[nH]1 [Azaguanine-8] | 92 | 105 | 102 | 111 | 103 | 102 | 98.7 | 104
12 | CCCCOc1ccc(CC(=O)NO)cc1 [Bufexamac] | 109 | 100 | 111 | 117 | 105 | 107 | 107 | 110
13 | N[C@H](Cc1ccccc1)C(=O)O [D-Phenylalanine] | 103 | 99.4 | 109 | 111 | 92 | 101 | 108 | 116
14 | CC[C@]1(O)C[C@@H]2CN(CCc3c([nH]c4ccccc34)[C@@](C(=O)OC)(c3cc4c(cc3OC)N(C)[C@H]3[C@@](O)(C(=O)OC)[C@H](OC(C)=O)[C@]5(CC)C=CCN6CC[C@]43[C@@H]65)C2)C1 [Vinblastine] | 35.3 | 41.6 | 43.5 | 37.2 | 28 | 32.3 | 36 | 35.9
15 | CC(C)OC(=O)C(C(=O)OC(C)C)=C1SC=CS1 [Malotilate] | 89.7 | 105 | 115 | 109 | 102 | 104 | 111 | 109
16 | Cc1cc2c(cc1S(N)(=O)=O)S(=O)(=O)CCC2 [Meticrane] | 101 | 101 | 105 | 103 | 102 | 104 | 102 | 112
17 | CC(=O)OCC(=O)[C@@]1(O)CC[C@H]2[C@@H]3CCC4=CC(=O)CC[C@]4(C)[C@H]3C(=O)C[C@@]21C [Cortisone acetate] | 99.7 | 98.2 | 98.1 | 108 | 94.7 | 94.2 | 93.2 | 103

Row | SMILES | relative cell viability [1] | relative cell viability [2] | relative cell viability [3] | relative cell viability [4] | relative cell viability [5] | relative cell viability [6] | relative cell viability [7] | relative cell viability [8]
18 | CC1CCc2c(N3CCC(O)CC3)c(F)cc3c(=O)c(C(=O)O)cn1c23 (configuration not stated) [Nadifloxacin] | 103 | 104 | 102 | 110 | 104 | 103 | 100 | 107
19 | CSc1ccc2c(c1)N(CCC1CCCCN1C)c1ccccc1S2 (configuration not stated) [Thioridazine HCl] | 101 | 108 | 101 | 107 | 98.9 | 101 | 98.7 | 108
20 | CNCC[C@H](Oc1cccc2ccccc12)c1cccs1 [Duloxetine HCl] | 92 | 96 | 99.8 | 92.8 | 89.9 | 94.3 | 106 | 104
21 | N[C@@H](Cc1cc(I)c(Oc2cc(I)c(O)c(I)c2)c(I)c1)C(=O)O [L-Thyroxine] | 98.5 | 101 | 99.6 | 110 | 108 | 101 | 99.3 | 109
22 | CC=CC1=C(C(=O)O)N2C(=O)[C@@H](NC(=O)[C@H](N)c3ccc(O)cc3)[C@H]2SC1 [Cefprozil hydrate] | 95.4 | 104 | 105 | 104 | 102 | 103 | 100 | 107
23 | CN(C)/N=N/c1[nH]cnc1C(N)=O [Dacarbazine] | 97.5 | 107 | 110 | 113 | 105 | 106 | 107 | 113
24 | COc1cc(C(=O)NC2CCCNC2)cc(OC)c1OC (configuration not stated) [Troxipide] | 103 | 109 | 106 | 110 | 109 | 110 | 116 | 113
25 | COc1ccc(CC2c3cc(OC)c(OC)cc3CC[N+]2(C)CCC(=O)OCCCCCOC(=O)CC[N+]2(C)CCc3cc(OC)c(OC)cc3C2Cc2ccc(OC)c(OC)c2)cc1OC (configuration not stated) [Atracurium besylate] | 104 | 96.7 | 91.2 | 23.1 | 101 | 93.3 | 95.7 | 18.9
26 | CN1CCN(CCCN2c3ccccc3Sc3ccc(C(F)(F)F)cc32)CC1 [Trifluoperazine 2HCl] | 102 | 103 | 105 | 114 | 107 | 106 | 103 | 112
27 | O=C(Nc1c(Cl)cncc1Cl)c1ccc(OC(F)F)c(OCC2CC2)c1 [Roflumilast] | 101 | 82.1 | 92.9 | 99 | 90.6 | 84.6 | 93.7 | 93.6
28 | C#Cc1cccc(Nc2ncnc3cc(OCCOC)c(OCCO)cc23)c1 | 100 | 106 | 107 | 109 | 111 | 104 | 105 | 121
29 | CC(=O)OCC(=O)NCCCOc1cccc(CN2CCCCC2)c1 [Roxatidine acetate HCl] | 105 | 104 | 99.8 | 114 | 110 | 102 | 107 | 108
30 | Cc1ccc(S(=O)(=O)NC(=O)NN2CC3CCCC3C2)cc1 (configuration not stated) [Gliclazide] | 104 | 110 | 111 | 104 | 112 | 113 | 118 | 112
31 | C=C[C@]1(C)C[C@@H](OC(=O)CS[C@@H]2C[C@H]3CC[C@@H](C2)N3C)[C@]2(C)[C@H](C)CC[C@]3(CCC(=O)[C@H]32)[C@@H](C)[C@@H]1O [Retapamulin] | 104 | 104 | 105 | 108 | 98.3 | 97.1 | 89.2 | 81.7
32 | CNC[C@@H](O)c1ccc(O)c(O)c1 [L-Adrenaline] | 102 | 99.7 | 100 | 99.2 | 100 | 101 | 95.7 | 95.4
33 | O=C1CN2Cc3c(ccc(Cl)c3Cl)N=C2N1 [Anagrelide HCl] | 97.6 | 98.7 | 97.5 | 108 | 99.8 | 100 | 105 | 111
34 | Cc1ncc([N+](=O)[O-])n1CC(O)CCl (configuration not stated) [Ornidazole] | 106 | 109 | 123 | 115 | 108 | 108 | 103 | 117
